# In PubChem BioAssay AID504332 (National Center for Advancing Translational Sciences (NCATS), 2011):
# “And” between values parts separate entries of the source, which are not always exact repeats. Equal entries are not always repeated. About 31,000 (8.9%) of roughly 350,000 compounds were called active. Inconclusive results (about 15%) are left out. The call rests on the fitted dose curve; in most records, active means well fitted inhibition curve with a large enough effect; inconclusive means small, poorly fitted or top-dose-only effect; inactive means no such curve, though single readings can be large or run the other way. Only a selection was taken, and actives are over-represented in it overall.
# Target: Histone-lysine N-methyltransferase EHMT2 (Homo sapiens) (UniProt Q96KQ7)
# Sequence (Q96KQ7 913-1193 limits assumed): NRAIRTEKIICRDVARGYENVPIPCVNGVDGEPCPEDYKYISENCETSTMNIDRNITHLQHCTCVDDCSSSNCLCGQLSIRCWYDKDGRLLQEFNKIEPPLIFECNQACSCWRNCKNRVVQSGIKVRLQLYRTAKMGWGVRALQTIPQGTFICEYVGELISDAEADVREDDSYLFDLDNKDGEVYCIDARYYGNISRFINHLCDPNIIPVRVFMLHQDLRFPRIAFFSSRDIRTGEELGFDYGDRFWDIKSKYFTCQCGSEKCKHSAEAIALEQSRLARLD
# Assay: qHTS Assay for Inhibitors of Histone Lysine Methyltransferase G9a; further: nearly all actives have a fitted effect of over 75% in size
# Settings: G9a H3K9 monomethylation, AlphaScreen, 2 h; series mostly up to 59 µM; activity, negative = inhibition: at the top concentration
# Summary of the method: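 Enzyme 20 nM + cpd, 15 min RT; add b-H3K9 pep 500 nM / SAM 20 uM; 2 h RT; anti-H3K9me1 Ab 0.5 ug/mL + SA donor / anti-rabbit acceptor beads 20 ug/mL each, 10 min; AlphaScreen read.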
# On the % scale 0 is the no-effect control and ±100 the full control effect; potency means the concentration at half of the fitted maximal effect.
Compound,"activity, negative = inhibition",Potency
Cc1c2cnn(-c3ccccc3)c(=O)c2c(C)n1CCCC(=O)N1CCN(C)CC1,–,79.4 µM (active)
O=C(O)CSC(NC(=O)c1cccnc1)(C(F)(F)F)C(F)(F)F,–,14.1 µM (active)
COc1ccc(-c2ccc(CNCCCN3CCOCC3)o2)cc1Cl,–,50.1 µM (active)
NC(=O)N/N=C\c1cccs1,6.75% [at 102 µM] (inactive),–
Clc1ccc(-n2nnnc2CN2CCCCC2)cc1Cl,15.7% (inactive),–
N#CCC(=O)Nc1ccc(C(=O)OCC(=O)Nc2sc3c(c2C#N)CCCC3)cc1,–,50.1 µM (active)
CCCC(=O)N1CCN(c2nc3c(OC)ccc(C)c3s2)CC1,-5.08% (inactive),–
Cc1ccc(NC(=O)Nc2cc(-c3ccccc3)nn2C)cc1Cl,4.64% [at 102 µM] (inactive),–
CCC1CCCCN1Cc1c(O)ccc2c(=O)c(Oc3ccccc3Cl)c(C(F)(F)F)oc12 (centres undefined),0.282% (inactive),–
CCn1cc(CCC(=O)NCc2ccc(F)cc2)c2ccccc21,-11% [at 102 µM] (inactive),–
Cc1c(C2=CCN(S(=O)(=O)c3ccc(Cl)cc3)CC2)c2ccccc2n1C,–,44.7 µM (active)
N#Cc1c(-c2ccc(Cl)cc2)c2c([nH]c1=S)CCCC2,-10.4% (inactive),–
N#C/C(=C/c1ccc(N2CCCCC2)o1)C(=O)NCCc1c[nH]c2ccccc12,–,31.6 µM (active)
CCOC(=O)c1ccc(NC(=O)CSc2nc3c([nH]c4ccccc43)c(=O)n2C)cc1,4.03% (inactive),–
COc1cccc(N2C(=O)CN(Cc3ccccc3)C2=S)c1,23.1% [at 102 µM] (inactive),–
CCc1ccccc1NC(=O)N1CCN(C(=O)c2nsc3ccccc23)CC1,12.5% (inactive),–
Cc1ccc(NC(=O)CSc2nc3c([nH]c4ccccc43)c(=O)n2-c2ccccc2)c(C)c1,11.1% (inactive),–
COc1ccc(N(Cc2ccccc2)S(=O)(=O)c2cccc(C(=O)O)c2)cc1,-2.97% (inactive),–
COc1ccccc1NC(=O)C(=O)c1cc(C)n(-c2ccccc2F)c1C,-41.8% (inactive),–
CN(Cc1ccccc1)C(=O)COc1ccccc1,-14% (inactive),–
COc1ccc(CNC(=O)c2cc(C(=O)C3CC3)c[nH]2)cc1,36.9% [at 102 µM] (inactive),–
Cc1ccc(C(=O)Nc2ccn(C)n2)cc1,0.254% [at 12.7 µM] (inactive),–
O=C1/C(=C\c2ccsc2)NC(=S)N1c1ccccc1,–,50.1 µM (active)
CCN1CCN(c2nc(Nc3cc(OC)ccc3OC)nc(Nc3cc(OC)ccc3OC)n2)CC1,-48.8% (inactive),–
CCc1ccc2ncc3c(-c4ccc(C)cc4)nn(CC(=O)NCc4ccccc4)c3c2c1,-1.45% (inactive),–

Compound,"activity, negative = inhibition",Potency
Cc1nonc1C(=O)N/N=C/c1ccc(O)cc1,15.7% (inactive),–
Cc1cc(OC(=O)c2ccccc2)c([N+](=O)[O-])c(=O)[nH]1,-32.9% [at 102 µM] (inactive),–
CC(OC(=O)c1cc2ccccc2o1)C(=O)Nc1ccc(N2CCOCC2)cc1 (centres undefined),-43.1% [at 12.7 µM] (inactive),–
Cc1cc(C)c2oc(C(=O)Nc3ccc(S(=O)(=O)N(C)c4ccccc4)cc3)cc(=O)c2c1,3.25% (inactive),–
COc1ccc(N2CC(C(=O)N[C@@H](C)C(=O)N3CCCCC3)CC2=O)cc1 (some centres undefined),13.8% [at 102 µM] (inactive),–
COCCCNC(=O)/C(C#N)=C/c1c(N2CCCCCC2)nc2ccccn2c1=O,7.66% [at 2.33 µM] (inactive),–
Cn1cc(S(=O)(=O)N2CCCCCC2)cc1C(=O)N1CCN(c2ccc(F)cc2)CC1,8.88% (inactive),–
CC(C)Sc1ncnc2c1cnn2-c1ccccc1,326% [at 102 µM] (inactive),–
CC(C)Oc1ccc(S(=O)(=O)N2CCOCC2)cc1NC(=O)C1CSC2(C)CCC(=O)N12 (centres undefined),–,44.7 µM (active)
O=C(NCCC1CCCCN1S(=O)(=O)c1cccs1)C(=O)Nc1ccc(F)cc1F (centres undefined),-3.33% [at 0.501 µM] (inactive),–
CC(=O)c1cccc(NC(=S)N2CCN(S(C)(=O)=O)CC2)c1,–,44.7 µM (active)
CC(=O)c1ccc(N2CCN(C3C(=O)c4ccccc4N3C(C)=O)CC2)cc1 (centres undefined),-31.2% (inactive),–
CC(C)N(C(=O)Cn1c(SCC(=O)N2CCN(c3ccccc3)CC2)nc2ccccc21)C(C)C,2.09% [at 102 µM] (inactive),–
O=C(Oc1cccc(C(=S)N2CCOCC2)c1)c1cccc(Cl)c1,-2.25% [at 102 µM] (inactive),–
Cc1ccc2c(c1)-c1c(cnn1CC(=O)Nc1ccccc1C#N)CO2,19% (inactive),–
O=C(COC(=O)Cc1ccccc1F)NCCc1ccccc1,-6.48% [at 2.33 µM] (inactive),–
CCCn1nc(C(=O)OCc2nc(N)nc(Nc3ccccc3C)n2)c2ccccc2c1=O,-4.37% [at 12.7 µM] (inactive),–
COc1ccc(S(=O)(=O)N2CCN(CC(=O)NCC3(N4CCOCC4)CCCCC3)CC2)cc1,-3.79% [at 12.7 µM] (inactive),–
O=C(OCN1C(=O)c2ccccc2C1=O)/C(=C\c1ccco1)NC(=O)c1ccccc1,-8.62% (inactive),–
COc1ccc2sc(N(CCCN(C)C)C(=O)c3ccc(S(=O)(=O)N(C)C4CCCCC4)cc3)nc2c1,-7.7% [at 2.33 µM] (inactive),–
O=c1[nH]c(=O)c2nc3ccccc3nc2[nH]1,-3.42% [at 12.7 µM] (inactive) and 46.4% [at 12.7 µM] (inactive),–
Brc1ccc2nc(N3CCCC3)sc2c1,5.39% [at 102 µM] (inactive),–
COc1cc(C2c3c(oc4ccccc4c3=O)C(=O)N2c2nc(C)c(C)s2)ccc1O (centres undefined),2.3% (inactive),–
CCOCc1c(C(=O)N2CCN(Cc3ccc(Br)s3)CC2)oc2ccccc12,16.1% [at 2.33 µM] (inactive),–
